# Only some compounds are listed: those with a hit (about 5.9% of all), similar ones and a draw of the others.
# NR0B1 inh: inhibitors of human orphan nuclear receptor DAX1 (NR0B1); P51843; HEK293 Gal4-DAX1 luciferase reporter, luminescence; inhibition, % at 6.75 µM; hit rate 0.99% among 340,000; AID 504766;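 active means inhibition above the mean over all tested compounds plus 3 SD, cut at about 4.2% in these data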;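 further: inhibition shows as a rise in luminescence from relieved DAX1 repression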
# Target sequence (P51843 207-470 limits assumed): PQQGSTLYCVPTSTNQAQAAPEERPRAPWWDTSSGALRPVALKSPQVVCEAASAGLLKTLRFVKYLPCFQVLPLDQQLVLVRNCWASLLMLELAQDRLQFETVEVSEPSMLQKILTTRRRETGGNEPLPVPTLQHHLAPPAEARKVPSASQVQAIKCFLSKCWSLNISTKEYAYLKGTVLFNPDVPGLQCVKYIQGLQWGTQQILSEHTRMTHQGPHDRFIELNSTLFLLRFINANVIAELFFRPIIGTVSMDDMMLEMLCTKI
# GAA850 FXN act: activators of GAA850 frataxin (FXN) promoter | HEK293 lucGAA850 FXN promoter luciferase reporter, 24 h; percent of 10 µM SAHA response | activation, % at 6 µM | hit rate 0.56% among 360,000 | AID 540364;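 active means activation above the average of all compounds screened plus 3 SD, cutoff fixed separately per campaign, cut at about 7.5% in these data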
# HSF1 inh: HSF1 inhibition | NIH3T3-HGL HSE-luciferase, MG132-induced, luminescence 8 h; stronger effect = lower value | activity change, negative = inhibition, % at 7.5 µM (by protocol) | hit rate 0.77% among 300,000;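 active means more than half of replicate wells show activity change below -50%, luminescence cut by over half; inconclusive means some wells, but at most half, below -50%; inactive means no replicate well below -50%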;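 further: luciferase reports HSF-1 transcriptional activity via heat shock element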
# AHR act: activates the human aryl hydrocarbon receptor; AHR-responsive luciferase reporter cells, luminescence; P35869; activation, % at 5 µM; hit rate 2.5% among 320,000; in the data active means activation above about 47%
# HSP90 inh: HSP90 refolding inhibition in rabbit reticulocyte lysate | luciferase refolding luminescence, 3 h | inhibition, % at 5.6 µM | hit rate 0.91% among 290,000 | AID 1789;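 active means inhibition above the screen-wide mean plus 3 SD, computed separately per campaign, cut at about 16% in these data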;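 further: inhibitors lower the luminescence because luciferase stays unfolded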
# HSF-1 act: increases HSF-1 driven luciferase reporter signal; hit rate 1.7% among 300,000; NIH3T3-HGL HSF-1 luciferase reporter, MG132, 8 h; 100% = twice DMSO control signal; AID 504408; activation, % at 9 µM;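 active means mean replicate activation of at least 50% with a set share of replicates each reaching 50%; inconclusive means only one of those two conditions met; inactive means mean below 50% and too few replicates reaching it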
# Numbers stand for hits; . = inactive; ? = inconclusive; / = no result shown.
SMILES,NR0B1 inh,GAA850 FXN act,HSF1 inh,AHR act,HSP90 inh,HSF-1 act
CCSc1ncc(/C=N/Nc2ccc(F)cc2)n1C,.,.,.,77,.,.
CN(C(=O)COC(=O)Cn1cnc2ccccc21)C1CCCCC1,.,.,/,.,/,/
O=C1CC(NCCc2ccccc2)C(=O)N1CCc1ccccc1 (stereo unspecified),.,.,.,.,.,.
Cc1ccc2nc(SCc3nnc(-c4ccccc4Br)o3)[nH]c2c1,.,.,.,52,.,.
O=C(OCc1ccccc1)N1CCC2CC1c1c(-c3ccc(C(F)(F)F)cc3)cccc12 (stereo unspecified),.,.,/,/,/,/
COc1ccc(CNc2nc3c(c(=O)[nH]c(=O)n3C)n2Cc2ccccc2C)cc1,.,.,-69,.,.,.
CC1CN(C(=O)COC(=O)c2ccc(O)cc2)CC(C)O1 (stereo unspecified),.,.,.,.,.,.
O=C1NC(Cc2ccccc2)c2nc3ccc(F)cc3c(=O)n2-c2cc(Cl)ccc21 (stereo unspecified),/,/,/,.,/,/
Cc1nc(N)sc1-c1csc(Nc2ccc(Cl)cn2)n1,.,.,.,76.2,.,.
Cc1ccc(N(C(=O)CNC(=O)c2ccco2)C(C(=O)NC2CCCCC2)c2cccnc2)cc1C (stereo unspecified),.,.,.,.,.,.
O=C(NCCN1Cc2ccccc2C1=O)c1cccs1,.,.,.,.,.,61.5
O=C(N/N=C/c1ccccc1)c1[nH]ncc1Br,4.2,.,.,.,.,.
COc1ccc(CCNC(=O)c2cc(-c3cccs3)on2)cc1OC,.,16,.,.,.,.
O=C(O)c1ccc(N/N=C/c2cccc(C(F)(F)F)c2)cc1,4.7,.,.,.,.,.
Cc1ccc(CSc2nc3ncccc3[nH]2)cc1,.,.,.,.,.,76.9
CCOC(=O)CN1C(=O)C(C)(C)Oc2ccc(C(=O)Nc3ccccc3OC)cc21,.,.,.,.,.,.
CN(C)c1cccc2c1c(NC(=O)Nc1ccccc1)nn2C,4.3,.,.,.,.,.
COc1ccc(CCN2CC(C(=O)Nc3ccccc3F)CC2=O)cc1OC (stereo unspecified),4.6,.,.,.,/,.
CC(/C=N/NC(=O)c1cc(-c2ccccc2)nc2ccccc12)=C\c1ccco1,.,.,.,.,.,54.5
Cc1ccc(NC2=NCC(Cc3ccc(Br)cc3)S2)cc1 (stereo unspecified),.,.,.,.,.,.
COc1ccccc1N1CCN(C2CC(=O)N(c3cccc(Cl)c3)C2=O)CC1 (stereo unspecified),.,.,.,.,.,.
COc1ccc(C)cc1Nc1n[n+](-c2ccccc2)c(-c2ccc(NC(C)=O)cc2)s1,.,.,.,65,.,.
O=c1c2ccccc2nnn1CSc1ccc2c(c1)OCCO2,.,.,.,.,.,76.3
Cc1c(NS(=O)(=O)c2ccc(Cl)c(C(=O)OC(C)C(=O)NCc3ccco3)c2)c(=O)n(-c2ccccc2)n1C (stereo unspecified),.,.,.,.,.,.
O=C(NNc1nc2c(F)cccc2s1)c1cc(=O)c2ccccc2o1,.,.,.,80,.,.
SMILES,NR0B1 inh,GAA850 FXN act,HSF1 inh,AHR act,HSP90 inh,HSF-1 act
Cc1ccc(-c2nc(S(=O)(=O)c3ccccc3)c(SCC(=O)NCC3CCCO3)o2)cc1 (stereo unspecified),.,.,.,.,.,.
Cc1cccc(C)c1NC(=O)COC(=O)c1cccc2c1C(=O)c1ccccc1C2=O,.,.,.,.,.,82
Cc1cccc(-c2noc(-c3ccc4c(c3)OCO4)n2)c1,.,.,.,.,.,.
O=C(Nc1ccc2oc(=O)ccc2c1)c1cc2ccccc2o1,.,.,.,.,.,.
N#Cc1ccccc1NC(=O)CSC1=Nc2ccccc2C2CC=NN12 (stereo unspecified),.,.,.,.,.,.
Cc1ccc(CNC(=O)CN(C)S(=O)(=O)c2ccc(F)cc2)cc1,.,.,.,.,/,.
COc1cc(C2NC(=O)NC(C)=C2C(=O)OCC2CCCO2)ccc1O (stereo unspecified),.,.,-86.8,.,.,.
Cc1ccc(CNC(=O)CSc2nc3ccccc3[nH]2)cc1,.,.,.,.,.,.
O=C(N[C@H]1CCCCNC1=O)c1cc(COc2ccc(F)cc2F)on1,.,.,.,.,.,.
CCCNC(=O)C1(C)CCCN(Cc2cccc3ccccc23)C1 (stereo unspecified),/,.,/,/,/,/
O=C(c1ccc([N+](=O)[O-])cc1)N1CCN(c2ncc(Br)cn2)CC1,.,.,-76,.,.,.
O=C(N/N=C/C=C\c1ccccc1[N+](=O)[O-])c1cc(-c2ccc3ccccc3c2)n[nH]1,.,.,.,/,.,64
Cc1ccc(C(=O)O/N=C(\N)c2cccnc2)cc1[N+](=O)[O-],.,.,.,.,.,.
O=C(COC(=O)CC1c2ccccc2CCN1S(=O)(=O)c1ccccc1)Nc1ccccc1 (stereo unspecified),.,.,.,.,.,57.9
COc1ccc(S(=O)(=O)N(C)CC(=O)Nc2ccc3c(c2)OCO3)cc1,.,.,.,.,.,.
Cc1ccc(NC(=O)Nc2ccccc2)nc1,.,.,.,.,/,54
O=C(Nc1ccc(N2CCN(C(=O)c3ccco3)CC2)cc1)c1cc(Br)ccc1Cl,.,.,/,.,/,/
Cc1cc(C)c(C#N)c(OCC(=O)c2ccccc2)n1,.,.,.,52,.,.
CC(=O)Oc1cccc(C(=O)Nc2ccc3c(c2)C(=O)N(CC2CCCO2)C3=O)c1 (stereo unspecified),.,.,.,/,.,71.8
CC1(C(=O)NCCCNc2ncc(C(F)(F)F)cc2Cl)C=CC2(CCCCC2)N1C(=O)c1ccccc1 (stereo unspecified),/,/,-69.0,/,/,.
COc1ccc(/C(C#N)=C/c2ccccn2)cc1,.,.,.,.,.,67.6
COC(=O)C1=C(C)NC(=S)NC1c1ccc(-c2cccc(Cl)c2)o1 (stereo unspecified),.,.,.,.,.,71.6
COCCN(C(=O)COC(=O)c1ccc2c(c1)OCO2)c1c(N)n(Cc2ccccc2)c(=O)[nH]c1=O,4.4,.,/,/,/,/
CC(=O)NCCn1c(C)cc2ccccc21,.,.,.,.,/,.
CC(=O)Oc1cc2c(C(=O)NCc3ccncc3)c(C)oc2c2ccccc12,.,.,.,52,/,.
O=C1CC(N2CCCCC2)C(=O)N1c1ccccc1 (stereo unspecified),.,.,-53,.,.,.
CC(=O)Nc1ccc(S(=O)(=O)NCC2CCCO2)cc1 (stereo unspecified),5.1,.,.,.,/,.
COc1cc(C(=O)Oc2ccccc2/C=N/NC(=O)c2ccc(C)cc2)cc(OC)c1OC,.,.,.,.,.,65.8
O=C(N/N=C/C(Br)=C/c1ccccc1)c1ccncc1,.,.,.,.,.,.
c1ccc(-c2ccc(C(c3ccccc3)n3ccnc3)cc2)cc1 (stereo unspecified),.,.,.,48,.,.

# Assay outcomes (PubChem)
